This note sets out measurements from PubChem BioAssay AID686979 (National Center for Advancing Translational Sciences (NCATS), 2013).

SMILES strings stand for the structures. The whole screen tested about 420,000 compounds, of which about 50,000 (12%) were called active. Inconclusive results (about 26%) are left out. The list comes from a sample in which actives are over-represented; it also holds similar structures and randomly drawn compounds. Where a call stands in place of a potency, no number is given. A number with no mark means an inactive call. Calls come from the whole dose curve; as a rule, active = well fitted inhibition curve with a large enough effect; inconclusive = small, poorly fitted or top-dose-only effect; inactive = flat fitted curve, though single readings scatter.
Potency is the fitted concentration of half-maximal effect.

The nature of the assay: qHTS for Inhibitors of human tyrosyl-DNA phosphodiesterase 1 (TDP1): qHTS in cells in presence of CPT. Note: nearly all actives have a fitted effect of over 55% in size. To be noted: chicken DT40 Tdp1-/-;hTDP1 cells + 20 nM CPT, ATP luminescence, 48 h; series mostly up to 46.2 µM. An outline of the steps:
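Cell growth measured by CellTiter-Glo luminescence after a minimum 48 h, 37 C compound exposure with 20 nM CPT in Tdp1-knockout DT40 cells stably expressing hTDP1, seeded 400/well; qHTS titration format.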
A general note: qHTS replaces the single test concentration by a dilution series.
Regarding `Cc1ccc(S(=O)(=O)NC(=O)c2cccc(C)c2)cc1`, the Potency result is “inactive”.
Same read-out and setting: to `CC(C)N1CCc2c(sc(NC(=O)Cc3ccccc3)c2C#N)C1` belongs “inactive”; to `COC(=O)CNC(=O)c1ccccc1[N+](=O)[O-]`, “inactive”.
On the same count and under the same terms, next, `CCOC(=O)Cc1cc(=O)[nH]c(/N=C(\N)Nc2ccc(OC)cc2)n1`: “inactive”; `COc1ccc(C2CC(=O)Oc3ccc(C(C)(C)C)cc32)cc1` (stereo not drawn): “inactive”; `CC(C)S(=O)(=O)c1oc(-c2ccc(F)cc2)nc1S(=O)(=O)c1ccc(F)cc1`: 0.291 µM (active).
Same read-out and setting: next, `NC1=NC(c2cc(F)cc(F)c2)n2c(nc3ccccc32)N1` (stereo not drawn): “inactive”; `COC(=O)COc1ccc2c(=O)c(Oc3ccccc3Br)coc2c1`: “inactive”.
Regarding `Cc1ccc(NC(=O)Nc2nnc(-c3ccncc3)s2)cc1`, the Potency is 18.4 µM (active).
The same measure, in the same setting: next, `CN(Cc1ccc(F)cc1Cl)S(=O)(=O)c1cccs1`: “inactive”.
Still for that read-out and setting: to `O=C(CSc1n[nH]c(=O)n1-c1ccccc1)Nc1ccccc1C(F)(F)F` belongs “inactive”; to `Cc1cccc(C)c1NC(=O)CN1C(=O)C(C)Oc2ccccc21` (stereo not drawn), “inactive”.
In the case of `CC(C)(C)N1CC(c2nc3ccccc3n2Cc2ccc(F)cc2)CC1=O` (stereo not drawn), the Potency entry was “inactive”.
Same read-out and setting: to `CCCn1c(C(O)c2ccc(OCC)cc2)nc2ccccc21` (stereo not drawn) belongs 20.6 µM (active); to `O=C(Nc1cccc2ccccc12)NC1CC1`, “inactive”; to `CC1=C(c2ccc(F)cc2)S(=O)(=O)N=C1N1CCC(C(=O)NCCc2ccccc2C)CC1`, “inactive”.
`COc1ccc(-c2nnc(SCC(=O)Nc3ccccc3C)o2)cc1OC`: the Potency entry was “inactive”.
The same measure, in the same setting: next, `Cc1ccc(C(=O)NCC(=O)O)cc1S(=O)(=O)N1CCCCC1`: “inactive”; `Cc1ccc(CNS(=O)(=O)CCNC(=O)c2ccccc2)cc1`: “inactive”.
The same measure, in the same setting: next, `Cc1cc(/C=C(/C#N)C(=O)Nc2ccc(Cl)cc2)c(C)n1-c1cccnc1`: “inactive”.
On the same count and under the same terms, to `CCOC(=O)c1cc2n(c1N)-c1ccccc1C2=O` belongs “inactive”.
For `O=C1NC(c2cccc(Cl)c2)Nc2ccccc21` (stereo not drawn), the Potency was 13 µM (active).
Still for that read-out and setting: to `O=C1O/C(=C\c2ccc(O)cc2)C(O)=C1c1ccc(O)cc1` belongs “inactive”; to `CC(NS(=O)(=O)c1ccccc1)c1n[nH]c(=S)n1-c1ccccc1` (stereo not drawn), “inactive”.
The same measure, in the same setting: next, `O=C(COc1ccccc1Cl)Nc1ccccc1C(=O)NC1CC1`: 23.1 µM (active); `CCOC(=O)c1cc2c(=O)n3ccccc3nc2n(CC2CCCO2)c1=NC(=O)c1ccccc1F` (stereo not drawn): “inactive”; `CCC1([N+](=O)[O-])COC(c2ccc(C)cc2)OC1` (stereo not drawn): “inactive”.
The same measure, in the same setting: to `CCOC(=O)c1cc(OC(=O)c2ccccc2Cl)n(-c2ccccc2)n1` belongs “inactive”.
`COc1cc(=O)n2c(c1C(=O)NCc1ccco1)CCN(Cc1ccccc1)CC2`: the activity change, negative = growth inhibition was 13.5% [at 9.04 µM].
On to `COc1ccc(Cl)cc1NC(=O)NCC1CCN(Cc2ccccc2F)CC1`, for which the Potency result is “inactive”.
Same read-out and setting: next, `O=C(Nc1ccc(NC(=O)c2ccccc2F)cc1)c1ccccc1F`: “inactive”.
Same read-out and setting: to `CN(C(=O)CC1C(=O)NCCN1Cc1ccc(F)cc1Cl)C1CCCCC1` (stereo not drawn) belongs “inactive”; to `N=c1oc2ccccc2cc1C(=O)N/N=C/c1ccccc1`, “inactive”; to `NN=C(NN=Cc1ccccc1)c1ccccc1`, 8.2 µM (active).
For `COc1cccc(/C=N\Nc2nncc(-c3ccccc3)n2)c1`, the Potency result was “inactive”.
On the same count and under the same terms, to `CCN1CCN(c2ccc(S(=O)(=O)N3CCCCC3)cc2NC(=O)c2cccc(NC(C)=O)c2)CC1` belongs “inactive”.
The same measure, in the same setting: next, `Cc1cccc(CSc2ccc(-c3cccs3)nn2)c1`: “inactive”; `COc1ccc(NC(=O)C2CCC(CNC(=O)[C@@H]3Cc4ccccc4CN3)CC2)cc1` (stereo partly drawn): “inactive”; `COc1ccc(F)cc1C(=O)C1CCCN(C(=O)CCc2ccccn2)C1` (stereo not drawn): 16.4 µM (active).
On the same count and under the same terms, to `Cc1nn(CC#N)c(=O)n1N(C)c1ncc(C(F)(F)F)cc1Cl` belongs “inactive”; to `CC(C)c1ccc(S(=O)(=O)N2CCN(C(=O)c3ccc(N4CCCC4)c([N+](=O)[O-])c3)CC2)cc1`, 16.4 µM (active).
Consider `Nc1ccn(C2CC(O)C(CO)O2)c(=O)n1` (stereo not drawn), for which the Potency entry is “inactive”.
Still for that read-out and setting: to `C=CCOC(=O)C1=C[C@@H](c2ccccc2)C[C@@H](OCc2ccc(CO)cc2)O1` belongs “inactive”.
`CC1(C(=O)Nc2ccc3c(c2)OCCO3)CSCC(=O)N1CCOc1ccccc1` (stereo not drawn): the Potency result is “inactive”.
Still for that read-out and setting: next, `Cc1ccc(N2CC(C(=O)NCCS(=O)(=O)N3CCN(c4ccccc4)CC3)CC2=O)cc1` (stereo not drawn): “inactive”.
The same measure, in the same setting: next, `C/C(=N\NC(=S)NCc1ccccc1)C1CCCCC1`: 6.51 µM (active); `Cc1ccc(S(=O)(=O)NCCC(=O)Nc2cccc(S(N)(=O)=O)c2)cc1C`: “inactive”.
In the case of `CC(C)(C)NC(=O)Cn1cnc2cc([N+](=O)[O-])ccc2c1=O`, the Potency result was “inactive”.
For `Oc1c(C(c2ccccn2)N2CCOCC2)ccc2cccnc12` (stereo not drawn), the Potency was 16.4 µM (active).
Same read-out and setting: next, `O=C(Nc1nc(-c2cccnc2)cs1)c1ccccc1F`: “inactive”; `CN(C(=O)CC1C(=O)NCCN1Cc1ccc2ccccc2c1)C1CCOCC1` (stereo not drawn): “inactive”.
On the same count and under the same terms, to `CN[C@@H]1[C@H](O[C@H]2[C@H](O[C@H]3[C@H](O)[C@@H](O)[C@H](N=C(N)N)[C@@H](O)[C@@H]3N=C(N)N)O[C@@H](C)[C@]2(O)CO)O[C@@H](CO)[C@H](O)[C@H]1O` belongs “inactive”; to `CC(Sc1nc(-c2ccccc2)cc(C(F)(F)F)n1)C(=O)Nc1ccc2c(c1)OCO2` (stereo not drawn), “inactive”; to `COc1ccccc1NC(=O)N1CCCC1C(=O)NCc1cccs1` (stereo not drawn), “inactive”.
On the same count and under the same terms, to `Cc1ccc(N(C(=O)c2snc(C(N)=O)c2N)C(C(=O)NCC2CCCO2)c2c[nH]c3ccccc23)cc1` (stereo not drawn) belongs 4.61 µM (active); to `COc1cc(NC(=O)CCS(=O)(=O)c2ccc3c(c2)oc(=O)n3C)cc(OC)c1`, “inactive”.
On to `Cc1nc2ccccc2n1CC(O)c1ccccc1` (stereo not drawn), for which the Potency result is “inactive”.
Same read-out and setting: to `CC(C)NC(=O)C1(C)CCCCCN1C(=O)c1ccc(-c2ccccc2)cc1` (stereo not drawn) belongs 18.4 µM (active); to `O=S(=O)(NC1CC1)c1ccc(F)c(F)c1`, “inactive”.
On to `COc1ccc(CCNC(=O)c2cnc(Cl)c(Cl)c2)cc1`, for which the Potency result is “inactive”.
Still for that read-out and setting: to `O=C(C1CCCO1)N1CCN(C(=O)C23CC4CC(CC(C4)C2)C3)CC1` (stereo not drawn) belongs “inactive”; to `CCN(CCCNC(=O)c1c(C)oc2ncn(CC(C)C)c(=O)c12)Cc1ccccc1`, “inactive”; to `O=S(=O)(Nc1ccc(Cl)cn1)c1cnc(Cl)c(Br)c1`, “inactive”.
Still for that read-out and setting: to `Cc1ccc(-c2cccc([C@H]3[C@@H]4C=CC[C@@H](C)[C@@H]4C(=O)N3Cc3ccccc3)c2)cc1` belongs 14.6 µM (active); to `CC(=O)c1ccc(Oc2cc(C)nc(-n3nc(C)cc3C)n2)cc1`, 0.731 µM (active); to `Cn1cc(C(=O)c2ccc(Cl)cc2Cl)cc1C(=O)NN`, “inactive”.
For `COC(=O)c1sccc1NS(=O)(=O)c1ccc(F)cc1F`, the Potency entry is “inactive”.
Still for that read-out and setting: next, `CN(C)S(=O)(=O)c1cccc(C(=O)OCC(=O)N2CCCC2=O)c1`: “inactive”; `CN(C)S(=O)(=O)c1cccc(NC(=O)Cc2ccsc2)c1`: “inactive”.
On the same count and under the same terms, next, `Cc1ccc(NS(=O)(=O)c2ccc(N/N=C/c3ccccc3OCC(=O)O)c([N+](=O)[O-])c2)c(C)c1`: “inactive”; `CCCc1c(C(=O)Nc2ccc(F)cc2)cnn1-c1ccccc1`: 14.6 µM (active).
The same measure, in the same setting: next, `COc1ccccc1/C=C/C(=O)NC(=S)N1CCOCC1`: “inactive”; `CCOc1ccc(C(=O)COC(=O)c2ccc(-n3cnnn3)cc2)cc1`: “inactive”; `CCC(C(=O)Nc1ccc(C(C)C)cc1)c1ccccc1` (stereo not drawn): “inactive”.
With `O=c1[nH]c2ccccc2n1C1CCN(CCOc2ccccc2)CC1`, the Potency is 3.66 µM (active).
On the same count and under the same terms, to `O=C(COc1ccccc1)Nc1ccc(F)cc1` belongs “inactive”.
As to `Cc1ccc2c(c1)C(c1ccccc1)N(C(=O)c1ccc(F)cc1)CC(=O)N2` (stereo not drawn), the Potency entry is “inactive”.
The same measure, in the same setting: to `OCC1(Cc2ccccc2C(F)(F)F)CCN(Cc2ccncc2)CC1` belongs “inactive”; to `Cc1ccc(COc2ccc(C(=O)NN)cc2)cc1`, “inactive”.
As to `Cc1cccc(OCC(=O)OCC(=O)Nc2ccc(Cl)cn2)c1`, the Potency entry was “inactive”.
As for `Cc1ccc(CC2CC(=O)N(c3nc(C)cc(C)n3)C2=O)cc1` (stereo not drawn), the Potency result is “inactive”.
Still for that read-out and setting: to `COc1ccc(CNC(=O)CCCn2nc(C)c([N+](=O)[O-])c2C)cc1` belongs “inactive”.
On the same count and under the same terms, to `O=C(c1ccccc1)N1CCN(c2cc(-c3ccccc3)nc3cc(-c4cccc(Cl)c4)nn23)CC1` belongs 23.1 µM (active).
Consider `COCCCNC(=O)Cc1ccc(-n2c(C)nc3cccnc32)cc1`, for which the Potency entry was “inactive”.
As for `Cc1ccc(NC(=O)COC(=O)C2CC2)cc1S(=O)(=O)N1CCOCC1`, the Potency entry is “inactive”.
Same read-out and setting: next, `CC1(C)C2CC[C@]3(C)C(CC=C4[C@@H]5C[C@@](C)(CO)CC[C@]5(C(=O)O)CC[C@]43C)[C@@]2(C)CC[C@@H]1O` (stereo partly drawn): “inactive”.
As to `O=C(O)CCn1cc(/C=C/C(=O)c2ccc(Cl)cc2)c(-c2cccc(Br)c2)n1`, the Potency is 20.6 µM (active).
The same measure, in the same setting: to `O=C(Nc1ccc(N2CCOCC2)cc1)c1cccc2c(-c3ccc(F)c(F)c3)coc12` belongs “inactive”; to `C[C@@H]1CN([C@@H](C)CO)C(=O)CCCn2cc(nn2)CO[C@H]1CN(C)S(=O)(=O)c1ccc(-n2cccn2)cc1`, “inactive”; to `CCOc1ncccc1C(=O)Nc1ccc(S(=O)(=O)Nc2nc(C)cc(C)n2)cc1`, “inactive”.
Consider `Cn1c(=O)n(CCc2ccccc2)c(=O)c2c1nc1n2CCCN1c1ccccc1`, for which the Potency entry is “inactive”.
Same read-out and setting: next, `COC(=O)c1cccc(N(CC(=O)NCC2CCCO2)C(=O)CCC(=O)Nc2cc(C)on2)c1` (stereo not drawn): “inactive”; `CCOc1ccccc1NC(=S)N1CCN(c2cccc(C)c2C)CC1`: 11.6 µM (active).
The same measure, in the same setting: to `Cc1cccc(C)c1-n1c(C)cc(/C=C2\C(=O)NN(c3ccccc3)C2=O)c1C` belongs “inactive”; to `O=C(Nc1cccc([N+](=O)[O-])c1)Nc1ccc(Cl)cn1`, “inactive”.
With `O=S(=O)(NC1CC1)c1ccc(Cl)cc1`, the Potency entry is “inactive”.
The same measure, in the same setting: to `O=C(c1ccco1)N1CCN(C(=O)C2CCCN(S(=O)(=O)c3cccc4nsnc34)C2)CC1` (stereo not drawn) belongs “inactive”.
The same measure, in the same setting: to `C[C@]12c3[nH]c4ccc(Cl)cc4c3CCN1C(=O)[C@@H](CC(=O)NCCCn1ccnc1)C[C@@H]2C(=O)N1CCOCC1` belongs “inactive”; to `Cc1nc(=O)c(-c2ccccc2)c(C)n1-c1ccc(Br)cc1`, “inactive”; to `COc1ccc(NC(=O)c2ccccc2[N+](=O)[O-])cc1OC`, “inactive”.
The same measure, in the same setting: next, `COc1ccc(C(=O)NCC2CCCCC2)cc1S(=O)(=O)N1CCCC1`: “inactive”; `COc1cc(OC)cc(-c2nc3nc(C)c(CCC(=O)Nc4ccc(C)cc4)c(C)n3n2)c1`: “inactive”; `CCN(C(=O)COC(=O)c1ccccc1O)c1cccc2ccccc12`: “inactive”.
